# Tested on: PPARg:RXRa 90nM:30nM, anti-RXR (NR concentration 90 nM, RXRa partner concentration 30 nM)
# Test: PBM binding z-score (relative to random genomic background probes); higher = stronger binding; sequences stand for … in GC…GCGATTGACAGCGTAGAATGAAGG
# Summary of the method: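 Regression normalization was applied to scanned fluorescence from custom Agilent 4×180K protein-binding microarrays. Before scanning, arrays were incubated 1 h with ligand-free nuclear receptor dimers, and binding was detected with antibodies against each partner (one per run). Binding z-scores use the random background probes as reference.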
row,Sequence,PBM binding z-score
1,TCATCTAGGTAATACAGGTGAAAGTCGGCATCTA,3.22
2,CGTCCAAGGTCAGAAGGTCAGTGAAAGCGACGTG,3.11
3,CATACAGGGTCAGCTAAGCCAGAGTAGGGACGGC,1.9
4,TATACAGGGTCAGAGGCCAGAGTACGAATGTCGA,4.52
5,GGATCGAGGGCATTCGAGTTGATAGCATGGCGAT,0.313
6,ACTAGTTGGTCAGCTGTGGTCACACACAATTCGG,-0.158
7,TCGAGTAGGTTAGGGGCACTCAGAATGGCGTCGA,1.64
8,CCTAGAAGGCCAATCTGGGTCACTCAAGGCTTGA,1.97
9,ACTTACGAGTCAACGAGGTTATAGCACGCGTATA,0.254
10,TAGCCTAGGTCATGGGCTAGTATACCACGCGAAC,2.07
11,TCTGCTAGGTCAACGATGGTCATCTAATCTGCTA,2.79
12,TCTATTAGCTGATTAGGGCAACCGAAACAGCGGA,2.13
13,CTCGAAAGGTGGGTTGAGGTGAGTATACGGATAA,-0.00652
14,CGTCCAAGGTCATAGGAAGTCAGTGAAGACAGAT,3.64
15,ATCTATAGGTAACAAGTTCAGTGAAAGAGAGGAC,1.46
16,TCGTGTAGATCAAGCAGGTTAAGAAAGCCTGAGT,1.61
17,CCTGGGAGGACAACAGGAGGTCAGAGCTGCCAGA,0.161
18,AGAATGAGGGTATACGTAGATCAGGGAAGAAAGT,0.51
19,AATACAGGGTCACTAGGCTAGAGTAGGTACGAAT,5.09
20,TCGAGTAGGTTACTAATGGGGCATTCAGCTTTCT,0.928

row,Sequence,PBM binding z-score
1,GTACCAACGTGAATAGGTCGTTGATGAGTAGGCG,-0.176
2,CCTACTGGGCCATCAGGTTATTGATATCAACGTT,1.4
3,ATCTCTAGGTAAGACTCAGTTCATTGAAGAACGC,0.482
4,CCTTACGGGTGAAGGTTATAGCACGGGTGGTACG,0.958
5,ACCTCTAGGTAAAAGTTCAGTGAATCCCGAGGAT,8.74
6,CGTCAAAGTTCAACTAAGGTGACGTAAAGCACGC,4.48
7,CATACTGGGCCATCAGGTCATTGATATCAACGTT,2.43
8,CCGACTGGGGCATAAGGTTACAATAAGCCAGCCC,2.68
9,CGAACTAGGTCAGAACAGGACAGTGCAGGATGAT,3.81
10,CAAACTTGGTCAAAGGTCAAAGTCGAGCCAACCA,11.2
11,TCATATAGGCAAATGCTAGGTGAAAGTCCGATCT,2.14
12,ATCTCTATGTAAAGATAGTTCAGTGAATGCAAAT,0.173
13,GTACCAAGGAGAATAGGTCGTTGATGAGTAGGCG,-0.0411
14,TATACAGGGCCAAAGGCCAGAGTACGAATGTCGA,4.32
15,GCTGCTAGGTCAGGTTGCTCAGCTAACGGGTACG,0.106
16,AGTCAAAGTTCAGGGCGAGGTAACGTAAAGCACG,4.08
17,ACCTACGGGTCAACGAGGTTATAGCACGCGTATA,3.68
18,TCTGCTAAGTCAGTTGGTCAGCTAACGAGCTGCC,0.712
19,TATCCTAGGTCATGGGCCAGTATACCACGCGAAC,4.89
